Results taken from PubChem BioAssay (EPA / NIEHS).
Active and inactive are the calls of the source. The calls were made as follows: active = hit-call score of the fitted dose curve at least 0.9, where 1 is the maximum; inactive = score below 0.9.

Test: APR_HepG2_MitoticArrest_72hr: Apredica 72-hour HepG2 Assay for Mitotic Arrest (AID 2282918)
Conditions: high-content imaging, actives raise or lower the signal
Procedure, shortened: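 HepG2 cells were exposed for 72 hr to compound at 0.39–200 uM (10 concentrations, duplicate) in 0.5% v/v DMSO, fixed in 3.7% formaldehyde, immunostained for phospho-histone H3 with Hoechst 33342 and imaged by high-content fluorescence; bidirectional fits versus DMSO.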

outcome, inactive:
CN(C)CCCN(C)CCCN(C)C, Cc1cc(SC2=C(O)C[C@@](CCc3ccc(N)cc3)(C(C)C)OC2=O)c(C(C)(C)C)cc1CO, OCC(CO)n1cnc(-c2ccc(F)cc2)c1-c1ccnc(Oc2ccccc2)n1, c1ccc2occc2c1, CCCCC(CC)COC(=O)CCCCCCCC(=O)OCC(CC)CCCC (centres undefined), CC(C)(C)c1ccccc1, COC(=O)CCC(=O)OC, COC(=O)CCCC(=O)OC, O=C(O)c1[nH]n(-c2ccc(S(=O)(=O)O)cc2)c(=O)c1N=Nc1ccc(S(=O)(=O)O)cc1

AC50, active:
CCCCc1nc2cccnc2n1Cc1ccc(-c2ccccc2-c2nnn[nH]2)cc1 67.1 µM, CCCCC(CC)COP(=O)(OCC(CC)CCCC)OCC(CC)CCCC (centres undefined) 31.5 µM

Test: APR_HepG2_MicrotubuleCSK_72hr: Apredica 72-hour HepG2 Assay for Microtubule CSK Stabilty (AID 2282919)
Conditions: HepG2 microtubule cytoskeleton, high-content imaging, actives raise or lower the signal
Procedure, shortened: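 High-content imaging of alpha-tubulin staining in fixed HepG2 cells after 72 hr treatment with ten concentrations from 0.39 to 200 uM (0.5% DMSO). Fitting was bidirectional against DMSO; taxol served as positive control.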

outcome, inactive:
O=C1c2c(O)cccc2Cc2cccc(O)c21, CCCCCCCC(=O)OC, CCc1cc(C2=C(C(=O)O)N(c3ccccc3C(F)(F)F)S(=O)(=O)c3ccccc32)cc2c1OCO2, OCC(O)CO, S=c1[nH]c2ccccc2s1, CCCCCCCCCC[N+](C)(C)[O-], CN(C)CCCN1c2ccccc2Sc2ccc(Cl)cc21, COc1ccc(C(=O)Nc2nc3ccccc3c(NCc3ccccc3)c2C#N)cc1, CO[C@@H]1COCC[C@@H]1N[C@@H]1CC[C@@](C(=O)N2CCc3ncc(C(F)(F)F)cc3C2)(C(C)C)C1, CS(=O)(=O)c1ccc([C@@H](C[C@H]2CCC(=O)C2)C(=O)Nc2cnccn2)cc1Cl, COc1ccc(OC(F)(F)F)cc1CN[C@H]1CCCN[C@H]1c1ccccc1, Oc1ccc(O)cc1, CN(C)C(=O)NC1(c2ccccc2)CCN(CCC[C@]2(c3ccc(Cl)c(Cl)c3)CCCN(C(=O)c3ccccc3)C2)CC1, CCc1nc(N)nc(N)c1-c1ccc(Cl)cc1, CC(C)(O)c1ccc(CNC(=O)c2cccnc2Oc2ccc(F)cc2)cc1, Nc1nc(Cl)nc2c1ncn2[C@H]1C[C@H](O)[C@@H](CO)O1, CN(C)CCCN(C)CCCN(C)C, Cc1cc(SC2=C(O)C[C@@](CCc3ccc(N)cc3)(C(C)C)OC2=O)c(C(C)(C)C)cc1CO, OCC(CO)n1cnc(-c2ccc(F)cc2)c1-c1ccnc(Oc2ccccc2)n1, c1ccc2occc2c1, CCCCC(CC)COC(=O)CCCCCCCC(=O)OCC(CC)CCCC (centres undefined), CC(C)(C)c1ccccc1, COC(=O)CCC(=O)OC, COC(=O)CCCC(=O)OC, O=C(O)c1[nH]n(-c2ccc(S(=O)(=O)O)cc2)c(=O)c1N=Nc1ccc(S(=O)(=O)O)cc1

AC50, active:
CN(C)C(=O)NC1(c2ccccc2)CCN(CC[C@@]2(c3ccc(F)c(F)c3)CN(C(=O)c3ccccc3)CCO2)CC1 82.9 µM, NCCOCCOCCN 96.6 µM, CCCCc1nc2cccnc2n1Cc1ccc(-c2ccccc2-c2nnn[nH]2)cc1 94.4 µM, CCCCC(CC)COP(=O)(OCC(CC)CCCC)OCC(CC)CCCC (centres undefined) 51.5 µM

Test: APR_HepG2_P-H2AX_24hr: Apredica 24-hour HepG2 Assay for H2AX Phosphorylation (AID 2282920)
Conditions: high-content imaging, actives raise or lower the signal
Procedure, shortened: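 HepG2 human liver cells were exposed for 24 hr to compounds at 0.39–200 uM in duplicate, with 0.5% v/v DMSO final. Fixed cells were immunostained for phospho-histone H2A.x plus Hoechst 33342, imaged by HCS fluorescence, and fitted bidirectionally against DMSO.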

outcome, inactive:
O=C1c2c(O)cccc2Cc2cccc(O)c21, CCCCCCCC(=O)OC, CCc1cc(C2=C(C(=O)O)N(c3ccccc3C(F)(F)F)S(=O)(=O)c3ccccc32)cc2c1OCO2, OCC(O)CO, S=c1[nH]c2ccccc2s1, CCCCCCCCCC[N+](C)(C)[O-], CO[C@@H]1COCC[C@@H]1N[C@@H]1CC[C@@](C(=O)N2CCc3ncc(C(F)(F)F)cc3C2)(C(C)C)C1, CS(=O)(=O)c1ccc([C@@H](C[C@H]2CCC(=O)C2)C(=O)Nc2cnccn2)cc1Cl, Oc1ccc(O)cc1, CN(C)C(=O)NC1(c2ccccc2)CCN(CC[C@@]2(c3ccc(F)c(F)c3)CN(C(=O)c3ccccc3)CCO2)CC1, CCc1nc(N)nc(N)c1-c1ccc(Cl)cc1, CC(C)(O)c1ccc(CNC(=O)c2cccnc2Oc2ccc(F)cc2)cc1, CN(C)CCCN(C)CCCN(C)C, Cc1cc(SC2=C(O)C[C@@](CCc3ccc(N)cc3)(C(C)C)OC2=O)c(C(C)(C)C)cc1CO, OCC(CO)n1cnc(-c2ccc(F)cc2)c1-c1ccnc(Oc2ccccc2)n1, c1ccc2occc2c1, CCCCC(CC)COC(=O)CCCCCCCC(=O)OCC(CC)CCCC (centres undefined), CC(C)(C)c1ccccc1, COC(=O)CCC(=O)OC, COC(=O)CCCC(=O)OC, O=C(O)c1[nH]n(-c2ccc(S(=O)(=O)O)cc2)c(=O)c1N=Nc1ccc(S(=O)(=O)O)cc1

AC50, active:
CN(C)CCCN1c2ccccc2Sc2ccc(Cl)cc21 26 µM, COc1ccc(C(=O)Nc2nc3ccccc3c(NCc3ccccc3)c2C#N)cc1 106 µM, COc1ccc(OC(F)(F)F)cc1CN[C@H]1CCCN[C@H]1c1ccccc1 32.6 µM, CN(C)C(=O)NC1(c2ccccc2)CCN(CCC[C@]2(c3ccc(Cl)c(Cl)c3)CCCN(C(=O)c3ccccc3)C2)CC1 22.5 µM, NCCOCCOCCN 76.5 µM, Nc1nc(Cl)nc2c1ncn2[C@H]1C[C@H](O)[C@@H](CO)O1 0.551 µM, CCCCc1nc2cccnc2n1Cc1ccc(-c2ccccc2-c2nnn[nH]2)cc1 48.6 µM, CCCCC(CC)COP(=O)(OCC(CC)CCCC)OCC(CC)CCCC (centres undefined) 68 µM
